Bioassay records deposited in PubChem by several laboratories.
Shown are actives, neighbours in structure and some others; about 3.6% of the full set was active somewhere.
WT yeast gro inh – growth inhibition of WT strain, primary screen, mitochondrial fusion inhibitor project, WT and mutant strains, chemical genetic | AID 1362, 2008 | 2.1% of 190,000 active | inhibition, % at 10 µM | mitochondrial fusion phenotypic screen; in the data active = inhibition above about 58%; tested in S. cerevisiae
HCT116 PTEN-null – growth suppression of PTEN-null HCT116, primary screen, cell-based, CellTiter-Glo. 1.2% of 140,000 active. viability, % at 10 µM. AID 827, 2007. HCT116 PTEN-null viability, 60 h; stronger effect = lower value;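 active = viability at or below a set limit, 4 SD under the median of all tested compounds, cut at about 3.7% in these data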;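 also: PTEN knockout HCT116 line with beta catenin targeted HCT116 as companion control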
bCat KO growth – primary screen for growth suppressors in beta-catenin knockout HCT116 cells (colon tumor, human); HCT116 beta-catenin knockout viability, CellTiter-Glo, 60 h; stronger effect = lower value; viability, % at 10 µM; 1.5% of 140,000 active; AID 818, 2007;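 active = viability at or under a set limit, the compound median less 4 SD, cut at about 6% in these data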;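 also: 0% = Hyamine 1622 control at 20 µM and 100% = untreated cell control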
hDAT+cocaine – changed hDAT dopamine uptake under cocaine IC80, either direction, primary screen, cocaine antagonist project, cell-based, LLC-PK1 hDAT, [14C]-dopamine uptake, MLSMR; Sodium-dependent dopamine transporter (Homo sapiens), Q01959; LLC-PK1 hDAT cells, [14C]-dopamine uptake with cocaine IC80; actives deviate in either direction; B-score at 10 µM; 1.3% of 110,000 active;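 active = Z score or B-score, a plate-position-corrected score, falls beyond the plate's 99.7% confidence bounds, in either direction; inactive = both scores lie inside the 99.7% bounds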;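 also: scored against the spread of the other compound wells on the same plate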
Target sequence (Q01959 whole entry, looked up): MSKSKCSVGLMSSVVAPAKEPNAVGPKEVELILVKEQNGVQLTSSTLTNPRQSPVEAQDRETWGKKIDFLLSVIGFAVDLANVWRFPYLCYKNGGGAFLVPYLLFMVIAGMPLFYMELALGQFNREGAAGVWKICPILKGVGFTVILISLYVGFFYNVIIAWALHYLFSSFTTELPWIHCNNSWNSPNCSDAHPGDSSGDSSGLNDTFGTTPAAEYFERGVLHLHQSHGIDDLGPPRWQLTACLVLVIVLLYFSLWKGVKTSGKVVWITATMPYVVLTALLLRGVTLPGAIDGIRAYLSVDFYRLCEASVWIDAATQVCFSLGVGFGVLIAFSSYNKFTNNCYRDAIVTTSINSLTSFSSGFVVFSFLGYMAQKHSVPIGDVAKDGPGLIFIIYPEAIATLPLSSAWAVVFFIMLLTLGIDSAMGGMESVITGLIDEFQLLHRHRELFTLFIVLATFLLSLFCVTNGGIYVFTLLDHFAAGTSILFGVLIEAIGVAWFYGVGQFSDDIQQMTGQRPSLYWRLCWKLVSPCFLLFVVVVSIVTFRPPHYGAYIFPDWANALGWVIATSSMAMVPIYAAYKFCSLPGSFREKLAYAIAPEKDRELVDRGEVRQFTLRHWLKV
An asterisk follows results filed as active; . = no result shown.

SMILES	WT yeast gro inh	HCT116 PTEN-null	bCat KO growth	hDAT+cocaine
O=C1NC(=O)C(CCc2ccncc2)(Cc2cccc(Cl)c2Cl)C(=O)N1c1ccc(Br)cc1 (stereo not given)	75*	17	21	.
C/C(=C\c1ccc(N(C)C)cc1)[N+](=O)[O-]	-9	2.1*	6	.
Fc1ccc(C2=CCN(C(c3cccs3)c3nnnn3CCc3ccccc3)CC2)cc1 (stereo not given)	35	67	77	0.056
Nc1c2c(nc3sc4c(c13)CCCC4)CCCC2	76	.	.	.
O=c1[nH]c2ccccc2n1C1CCN(CCCC(c2ccc(F)cc2)c2ccc(F)cc2)CC1	70*	1.1*	1.4*	-0.5
CCCC(=O)OCC[N+](C)(C)C	-7	102	89	-0.68
Cc1ccc2c(c1)C1CN(C)CCC1N2C(=O)c1cn(-c2ccccc2)nc1-c1ccccc1 (stereo not given)	86*	.	.	.
O=C(c1ccco1)c1cn(Cc2ccc(Cl)cc2)c2ccccc12	69*	60	53	0.093
Cc1ccc(-n2c(O)c(/C=N/N3CCCCC3c3cccnc3)c(=O)[nH]c2=S)cc1 (stereo not given)	2	87	83	.
CCCN(CCC)C1Cc2cc(OC)c(OC)cc2C1	.	.	.	-0.038
COC(=O)C1=C(c2cc3ccccc3o2)C[C@@H]2CC[C@H]1N2C(=O)NC(C)C	.	.	.	-0.38
CCn1c(O)c(C(c2ccccn2)c2c(O)n(CC)c(=S)[nH]c2=O)c(=O)[nH]c1=S	97*	101	96	-0.23
CN(C)c1ccc(/C=C/[N+](=O)[O-])cc1	-3	3.5*	2.7*	.
